In PubChem BioAssay AID1159577 (Broad Institute, 2015) one finds outcome data, which are given here for 47 molecules.

Out of some 1,300 compounds screened, about 240 (18%) were called active. About 8% were inconclusive and are not listed. The rule behind the calls is not given here. Only a sample is shown. Measured potencies and affinities stand elsewhere.

The experiment can be described thus: toxicity to human hepatoma HepG2 cells – cell-based, cherry-picked samples, cytotoxicity control, dose response (AID 1159577). To be noted: HepG2 cytotoxicity counterscreen, plate reader; series mostly up to 19.5 µM.
As for `COc1ccc2c3c([nH]c2c1)[C@@H](CO)N(C(=O)C1CCCCC1)CC31CCN(Cc2nccs2)CC1`, the molecule was called inactive.

In the case of `COc1ccc2c3c([nH]c2c1)[C@H](CO)N(C(=O)C1CCCCC1)CC31CCN(Cc2nccs2)CC1`, the outcome was inactive. Turning to `COc1ccc2c3c(n(C)c2c1)[C@H](CO)N(C(=O)C1CC1)CC31CN(C(=O)C2CCOCC2)C1`, the call was inactive.

Consider `COc1ccc2c3c(n(C)c2c1)[C@@H](CO)N(C(=O)C1CC1)CC31CCN(C(=O)Nc2cccc(F)c2)CC1`, for which the call was inactive. Regarding `O=C(C[C@@H]1C[C@H]2c3cc(NS(=O)(=O)c4ccc(F)cc4)ccc3O[C@H]2[C@H](CO)O1)N1CCc2ccccc2C1`, the result was inactive. For `COc1cccc(CN2[C@@H](CO)[C@H](c3ccccc3)C23CN(C(=O)C2CCOCC2)C3)c1`, the outcome was inactive. Take `CN(C)c1ccc2c(c1)[C@H]1C[C@H](CC(=O)NCc3ccc(Oc4ccccc4)cc3)O[C@H](CO)[C@H]1O2`: the outcome was inactive. Consider `CCCC(=O)N1CCC2(CC1)CN(S(=O)(=O)c1ccc(C)cc1)[C@@H](CO)c1[nH]c3cc(OC)ccc3c12`, for which the molecule was classed as inactive. As for `C[C@H]1CN([C@@H](C)CO)C(=O)c2c(c3ccccc3n2C)-c2ccccc2CO[C@@H]1CN(C)C(=O)Nc1ccc(-c2ccccc2)cc1`, the molecule was called inactive. Regarding `O=C(Nc1ccc(C(F)(F)F)cc1)N1[C@@H]2CNC[C@H]1C2c1ccc(/C=C/c2ccccc2)cc1` (some centres not stated), the outcome was inactive. For `O=S(=O)(Cc1ccccc1)N1[C@H](CO)[C@@H](c2ccccc2)C12CN(CCC(F)(F)F)C2`, the molecule was classed as inactive.

For `CC(C)(C)[S@@](=O)N1Cc2cc(C(=O)NCCN3CCCCC3)nc(-c3cccc(-c4cccc(C#N)c4)c3)c2[C@H]1CCO`, the call was inactive. In the case of `COc1ccc(C#Cc2ccc3c(c2)[C@H]2[C@H](CCN2C(=O)C2CCC2)[C@@H](CO)N3)cc1` it was “inactive”; in that of `CN(C)CC(=O)N1[C@H](CO)[C@H](c2ccc(C#CC3CCCCC3)cc2)[C@@H]1C#N`, “inactive”. In the case of `C[C@@H]1CN([C@H](C)CO)C(=O)c2cccc(NS(=O)(=O)c3ccccc3)c2O[C@H]1CN(C)Cc1ccc(-c2ccccc2)cc1` it was “inactive”. On to `O=C(c1ccc(F)cc1)N1CC(=O)N2[C@H](CO)[C@@H](c3ccc(/C=C/c4ccccc4)cc3)[C@@H]2C1`, for which the molecule was classed as inactive.

With `O=C(C[C@H]1CC[C@@H]2[C@H](COC[C@@H](O)CN2C(=O)Nc2ccc3c(c2)OCO3)O1)N1CCN(c2ccccc2)CC1`, the outcome was inactive.

Regarding `C/C=C/c1ccc([C@@H]2[C@H](CO)N(CC3CC3)C23CN(C(=O)c2ccc4c(c2)OCO4)C3)cc1`, the molecule was classed as inactive. The entry for `N#Cc1ccc(-c2ccc([C@@H]3[C@@H]4CN(C(=O)Nc5ccc6c(c5)OCO6)C[C@H]3N4)cc2)cc1` is “inactive”.

For the molecule `CN(C)C(=O)c1cccc(-c2ccc3c(c2)[C@H]2[C@H](CCN2C(=O)C2CC2)[C@@H](CO)N3)c1`, the call was inactive. In the case of `C/C=C/c1ccc([C@@H]2[C@H](CO)N(CC3CCCC3)C23CN(C(=O)CC2CC2)C3)cc1` it was “inactive”. The entry for `CCC(=O)N1CCC2(CC1)CN(S(=O)(=O)c1ccccc1)[C@@H](CO)c1[nH]c3cc(OC)ccc3c12` is “inactive”. Consider `N#C[C@@H]1[C@H](c2ccccc2-c2cccc(F)c2)[C@H](CO)N1C(=O)C1CCCC1`, for which the result was inactive. Turning to `C[C@H](CO)N1C[C@H](C)[C@H](CN(C)S(=O)(=O)c2cccs2)OCc2ccccc2-c2c(n(C)c3ccccc23)C1=O`, the call was inactive. Regarding `C[C@@H]1CN([C@@H](C)CO)C(=O)c2cc(C#Cc3ccccc3)cnc2O[C@H]1CN(C)C(=O)CN(C)C`, the outcome was inactive. With `C[C@@H]1CN([C@H](C)CO)C(=O)c2cc(C#Cc3cccc(F)c3)cnc2O[C@@H]1CN(C)C(=O)C1CCCCC1`, the result was inactive.

Take `COc1cccc(C#Cc2cnc3c(c2)C(=O)N([C@H](C)CO)C[C@H](C)[C@@H](CN(C)C(=O)C2CCCCC2)O3)c1`: the molecule was classed as inactive. The entry for `C[C@@H]1CN([C@@H](C)CO)C(=O)c2cc(C#Cc3ccccc3)cnc2O[C@H]1CN(C)C(=O)CCN1CCCCC1` is “inactive”; for `C[C@@H]1CN([C@H](C)CO)C(=O)c2cc(C#CCc3ccccc3)cnc2O[C@H]1CN(C)C(=O)C1CCC1` it is “inactive”; for `COc1cccc(C#Cc2cnc3c(c2)C(=O)N([C@@H](C)CO)C[C@H](C)[C@@H](CN(C)C(=O)C2CCCCC2)O3)c1` it is “inactive”. In the case of `C[C@H](CO)N1C[C@H](C)[C@H](CN(C)C(=O)C2CCCCC2)Oc2ncc(C#Cc3cccc(F)c3)cc2C1=O`, the call was inactive. For the molecule `C[C@H]1CN([C@@H](C)CO)C(=O)c2cc(C#Cc3cccc(F)c3)cnc2O[C@@H]1CN(C)C(=O)C1CCCCC1`, the molecule was called inactive. In the case of `COCC(=O)Nc1ccc2c(c1)OC[C@H](C)N(Cc1ccncc1)C[C@H](C)[C@@H](OC)CN(C)C2=O` it was “inactive”. In the case of `C[C@H](CO)N1C[C@H](C)[C@H](CN(C)C(=O)C2CC2)Oc2cc(C#Cc3ccccc3)ccc2S1(=O)=O`, the molecule was classed as inactive.

On to `C[C@@H]1CN([C@@H](C)CO)C(=O)c2c(c3ccccc3n2C)-c2ccccc2CO[C@H]1CN(C)Cc1cccc(C(=O)Nc2ccccc2N)c1`, for which the result was inactive.

Turning to `CO[C@H]1CN(C)C(=O)c2ccc(NS(=O)(=O)CC(F)(F)F)cc2OC[C@@H](C)N(Cc2nccs2)C[C@H]1C`, the call was inactive. The entry for `COc1ccccc1-c1cccc(-c2nc(C(=O)Nc3nccs3)cc3c2[C@H](CCO)N(C(C)=O)C3)c1` is “inactive”. For `C[C@@H]1CN([C@@H](C)CO)C(=O)c2ccccc2-c2ccccc2CO[C@H]1CN(C)C(=O)Nc1cccc(Cl)c1Cl`, the outcome was inactive. `COc1ccc(CN2C[C@@H](C)[C@H](OC)CN(C)C(=O)c3cc(NC(=O)c4nc5ccccc5s4)ccc3OC[C@H]2C)cc1`: the molecule was classed as inactive.

Turning to `CCCN(C)C[C@H]1Oc2ncc(C#Cc3ccccc3OC)cc2C(=O)N([C@H](C)CO)C[C@H]1C`, the result was inactive. The entry for `CCCN(C)C[C@H]1Oc2ncc(C#Cc3ccc(F)cc3)cc2C(=O)N([C@@H](C)CO)C[C@H]1C` is “inactive”; for `COc1cccc(NC(=O)N2[C@@H](CO)[C@@H](c3ccccc3)[C@@H]2CNC(C)C)c1` it is “inactive”; for `C[C@@H]1CN([C@@H](C)CO)C(=O)c2cccc(NC(=O)Nc3ccccc3)c2O[C@@H]1CN(C)C(=O)Nc1ccccc1` it is “inactive”. In the case of `COc1ccc2c3c([nH]c2c1)[C@H](CO)N(C(=O)Nc1ccc(F)cc1)CC31CCN(Cc2cc(-c3ccccc3)on2)CC1`, the result was inactive. On to `COc1ccc2c3c([nH]c2c1)[C@@H](CO)N(C(=O)Nc1cccc(F)c1)CC31CN(CC2CCOCC2)C1`, for which the call was inactive. The entry for `COc1ccc2c3c([nH]c2c1)[C@H](CO)N(C(=O)Nc1ccc(F)cc1)CC31CCN(C(=O)c2ccccn2)CC1` is “inactive”; for `COc1ccc2c3c([nH]c2c1)[C@H](CO)N(C(=O)Nc1ccc(F)cc1)CC31CCN(S(=O)(=O)c2cccc(F)c2)CC1` it is “inactive”.
